Activity calls are given as the source filed them.
How the values were obtained:
[1] = system: Plasmodium falciparum Sir2 (PF13_0152, Sir2A); assay: Plasmodium falciparum Sir2A binding compounds – biochemical, small-molecule microarray, 635 nm fluorescence, primary screen (AID 1098); settings: fluorescence 635 nm, higher = more signal;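 note: score merges spot fluorescence intensity with its signal-to-noise ratio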
[2] = probe aDKK1 binding to arrayed compounds – biochemical, biotinylated probe, 635/667 nm fluorescence, primary screen (AID 1099); settings: small-molecule microarray, higher = more signal;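 note: score merges 667nm spot fluorescence with signal to noise across triplicate slides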
[3] = probe aCHRDL2 binding to arrayed compounds – biochemical, biotinylated probe, 635/667 nm fluorescence, primary screen (AID 1100); settings: small-molecule microarray, higher = more signal
[4] = change in splice reporter luminescence, either direction, cell-based, HEK293, spliceosome inhibition project, primary screen (AID 1101); settings: HEK293 splicing luciferase reporter, 24 h, higher = more signal, called active from +8 up or from −8 down;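 note: HEK293 cells carrying a splicing-competent luciferase reporter gene; test concentration not given here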
[5] = target: Fibroblast growth factor 10 (Homo sapiens) (UniProt O15520); assay: compounds binding fibroblast growth factor 10 – biochemical, small-molecule microarray, 635 nm fluorescence, primary screen (AID 1102); settings: FGF10 binding, fluorescence 635 nm, higher = more signal
[6] = system: glycogen synthase kinase-3 (GSK3A per assay name; protocol says GSK3B); assay: compounds binding glycogen synthase kinase-3 – biochemical, small-molecule microarray, 635 nm fluorescence, GSK3A, primary screen (AID 1103); settings: fluorescence 635 nm, higher = more signal; note: the record names both GSK3A and GSK3B
[7] = target: Epidermal growth factor receptor (Homo sapiens) (UniProt P00533); assay: compounds binding epidermal growth factor receptor – biochemical, small-molecule microarray, 635 nm fluorescence, primary screen (AID 1104); settings: EGFR binding, higher = more signal;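 note: score merges 667 nm emission intensity with spot signal to noise over triplicate slides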
[8] = target: Follistatin-related protein 3 (Homo sapiens) (UniProt O95633); assay: compounds binding follistatin-related protein 3 – biochemical, small-molecule microarray, 635 nm fluorescence, primary screen (AID 1105); settings: FSTL3 binding, higher = more signal;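 note: score merges emission near 667 nm and signal to noise per printed spot across three slides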
[9] = target: Dickkopf-related protein 1 (Homo sapiens) (UniProt O94907); assay: small molecules binding DKK1 protein – biochemical, small-molecule microarray, 635 nm fluorescence scan, primary screen (AID 1106); settings: higher = more signal;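 note: score merges emission near 667 nm with signal to noise over three replicate slides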
[10] = system: Inhibin beta A chain (activin A); assay: small molecules binding activin A – biochemical, small-molecule microarray, 635 nm fluorescence scan, primary screen (AID 1107); settings: INHBA, higher = more signal;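 note: mouse activin A protein probed at 4.33 µg/mL on printed slides; score merges bound-protein fluorescence near 667 nm with spot signal-to-noise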
[11] = system: Human papillomavirus type 1a protein E7 (residues 44-93); assay: small molecules binding HPV E7 44-93 – biochemical, small-molecule microarray, residues 44-93, 635 nm fluorescence, primary screen (AID 1108); settings: fluorescence 635 nm, higher = more signal;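 note: E7 fragment applied at 1 µg/mL in TBST for 1 h at 4 C; score combines spot fluorescence with its signal to noise ratio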
[12] = hepatitis C replication reporter changes, two-sided – Huh7 cells, luciferase reporter, HCV replication inhibitor project, primary screen (AID 1109); settings: Huh7 HCV replicon luciferase reporter, 48 h; higher = more signal;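 note: huh7 hepatoma cells harbouring a luciferase neomycin HCV replicon reporter; luciferase luminescence as measure of HCV replicon replication; test concentration not given here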
[13] = target: Left-right determination factor 2 (Homo sapiens) (UniProt O00292); assay: small molecules binding LEFTY2 protein – biochemical, small-molecule microarray, 635 nm fluorescence scan, primary screen (AID 1110); settings: higher = more signal
[14] = target: Calmodulin-1 (Homo sapiens) (UniProt P0DP23); assay: small molecules binding calmodulin-1 with EGTA – biochemical, small-molecule microarray, Cy5-labelled CALM1, profiling panel (AID 1111); settings: Cy5-CALM1 binding fluorescence, higher = more signal;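 note: labelled calmodulin applied in Tris saline Tween buffer holding calcium plus EGTA and DTT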
[15] = target: Calmodulin-1 (Homo sapiens) (UniProt P0DP23); assay: small molecules binding Ca-loaded calmodulin-1 – biochemical, small-molecule microarray, Cy5-labelled CALM1, plus calcium, artefact control for SMM control-protein annotation, profiling panel (AID 1112); settings: Cy5-CALM1 binding fluorescence, higher = more signal;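 note: score merges spot fluorescence with signal to noise from triplicate slides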
[16] = probe aWnt5a binding to arrayed compounds – biochemical, biotinylated probe, 635/667 nm fluorescence, primary screen (AID 1113); settings: small-molecule microarray, higher = more signal;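 note: score merges 667 nm fluorescence intensity with signal-to-noise per printed feature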
[17] = probe aShh binding to arrayed compounds – biochemical, biotinylated probe, 635/667 nm fluorescence, primary screen (AID 1114); settings: small-molecule microarray, higher = more signal;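 note: probe is biotin-labelled aShh protein from a stem cell growth factor screen; measures binding of labelled protein to compounds printed on the slide; score merges feature fluorescence at 667 nm with signal-to-noise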
[18] = probe aNog binding to arrayed compounds – biochemical, biotinylated probe, 635/667 nm fluorescence, primary screen (AID 1115); settings: small-molecule microarray, higher = more signal;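 note: probe is biotinylated aNog protein used at 0.15 µg/mL for 1 h at 4 C; z-score combines 667 nm fluorescence of each spot with its signal to noise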
[19] = target: Torsin-1A-interacting protein 1 (Homo sapiens) (UniProt Q5JTV8); assay: compound microarray binding of lysate hLAP1 – cell lysate, small-molecule microarray, COS7 lysate, 635/667 nm fluorescence, primary screen (AID 1116); settings: 635 nm fluorescence, higher = more signal
[20] = target: Alpha-bungarotoxin (Bungarus multicinctus) (UniProt P60615); assay: compounds binding labelled alpha-BTX control protein – biochemical, small-molecule microarray, Alexa647 label, 635/667 nm fluorescence, artefact control for SMM control protein annotation, profiling panel (AID 1117); settings: alpha-BTX-A647 binding fluorescence, higher = more signal
Alpha-bungarotoxin (Bungarus multicinctus), sequence (P60615 whole entry, looked up): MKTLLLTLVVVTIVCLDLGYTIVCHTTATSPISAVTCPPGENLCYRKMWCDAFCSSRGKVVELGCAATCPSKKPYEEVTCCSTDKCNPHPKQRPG

Follistatin-related protein 3 (Homo sapiens), sequence (O95633 whole entry, looked up): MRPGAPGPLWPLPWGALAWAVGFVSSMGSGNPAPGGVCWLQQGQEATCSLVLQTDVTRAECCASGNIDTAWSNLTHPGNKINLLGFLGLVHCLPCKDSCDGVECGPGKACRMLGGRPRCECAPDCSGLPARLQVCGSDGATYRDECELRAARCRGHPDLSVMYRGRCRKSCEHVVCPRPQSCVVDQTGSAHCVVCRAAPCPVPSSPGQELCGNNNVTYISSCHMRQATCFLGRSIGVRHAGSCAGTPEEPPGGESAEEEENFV
Dickkopf-related protein 1 (Homo sapiens), sequence (O94907 whole entry, looked up): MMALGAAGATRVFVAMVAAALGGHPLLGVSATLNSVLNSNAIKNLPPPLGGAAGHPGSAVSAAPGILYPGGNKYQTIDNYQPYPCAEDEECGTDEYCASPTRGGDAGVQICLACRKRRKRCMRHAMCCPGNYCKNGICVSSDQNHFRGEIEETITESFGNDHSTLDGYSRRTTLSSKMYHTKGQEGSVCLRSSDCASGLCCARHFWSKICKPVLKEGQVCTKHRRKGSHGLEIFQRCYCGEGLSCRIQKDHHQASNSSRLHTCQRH
Left-right determination factor 2 (Homo sapiens), sequence (O00292 whole entry, looked up): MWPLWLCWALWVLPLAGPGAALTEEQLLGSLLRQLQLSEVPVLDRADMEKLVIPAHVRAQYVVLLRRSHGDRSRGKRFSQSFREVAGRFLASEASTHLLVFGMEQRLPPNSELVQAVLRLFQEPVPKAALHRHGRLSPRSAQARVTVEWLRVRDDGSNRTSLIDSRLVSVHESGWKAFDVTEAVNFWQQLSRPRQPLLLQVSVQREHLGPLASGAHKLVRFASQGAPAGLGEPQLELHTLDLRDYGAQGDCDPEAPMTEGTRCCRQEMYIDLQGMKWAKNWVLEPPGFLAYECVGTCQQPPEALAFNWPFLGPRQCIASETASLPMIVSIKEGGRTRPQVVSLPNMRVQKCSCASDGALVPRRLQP
Torsin-1A-interacting protein 1 (Homo sapiens), sequence (Q5JTV8 whole entry, looked up): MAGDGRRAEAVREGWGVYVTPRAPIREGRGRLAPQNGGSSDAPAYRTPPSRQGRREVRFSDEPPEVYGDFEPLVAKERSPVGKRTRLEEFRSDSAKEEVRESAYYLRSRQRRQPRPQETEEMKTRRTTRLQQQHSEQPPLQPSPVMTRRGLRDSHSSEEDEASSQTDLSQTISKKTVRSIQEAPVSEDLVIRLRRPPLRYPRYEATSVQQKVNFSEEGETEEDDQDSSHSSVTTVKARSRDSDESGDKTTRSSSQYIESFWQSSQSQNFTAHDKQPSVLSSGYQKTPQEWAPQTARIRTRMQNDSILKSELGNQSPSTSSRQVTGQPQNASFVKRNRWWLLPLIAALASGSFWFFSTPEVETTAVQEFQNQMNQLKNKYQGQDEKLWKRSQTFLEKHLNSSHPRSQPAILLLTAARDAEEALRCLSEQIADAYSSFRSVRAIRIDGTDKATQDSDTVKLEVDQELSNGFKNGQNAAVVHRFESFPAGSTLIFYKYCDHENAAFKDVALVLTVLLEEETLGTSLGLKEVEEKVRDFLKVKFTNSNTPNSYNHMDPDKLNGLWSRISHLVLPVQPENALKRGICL
Epidermal growth factor receptor (Homo sapiens), sequence (P00533 whole entry, looked up): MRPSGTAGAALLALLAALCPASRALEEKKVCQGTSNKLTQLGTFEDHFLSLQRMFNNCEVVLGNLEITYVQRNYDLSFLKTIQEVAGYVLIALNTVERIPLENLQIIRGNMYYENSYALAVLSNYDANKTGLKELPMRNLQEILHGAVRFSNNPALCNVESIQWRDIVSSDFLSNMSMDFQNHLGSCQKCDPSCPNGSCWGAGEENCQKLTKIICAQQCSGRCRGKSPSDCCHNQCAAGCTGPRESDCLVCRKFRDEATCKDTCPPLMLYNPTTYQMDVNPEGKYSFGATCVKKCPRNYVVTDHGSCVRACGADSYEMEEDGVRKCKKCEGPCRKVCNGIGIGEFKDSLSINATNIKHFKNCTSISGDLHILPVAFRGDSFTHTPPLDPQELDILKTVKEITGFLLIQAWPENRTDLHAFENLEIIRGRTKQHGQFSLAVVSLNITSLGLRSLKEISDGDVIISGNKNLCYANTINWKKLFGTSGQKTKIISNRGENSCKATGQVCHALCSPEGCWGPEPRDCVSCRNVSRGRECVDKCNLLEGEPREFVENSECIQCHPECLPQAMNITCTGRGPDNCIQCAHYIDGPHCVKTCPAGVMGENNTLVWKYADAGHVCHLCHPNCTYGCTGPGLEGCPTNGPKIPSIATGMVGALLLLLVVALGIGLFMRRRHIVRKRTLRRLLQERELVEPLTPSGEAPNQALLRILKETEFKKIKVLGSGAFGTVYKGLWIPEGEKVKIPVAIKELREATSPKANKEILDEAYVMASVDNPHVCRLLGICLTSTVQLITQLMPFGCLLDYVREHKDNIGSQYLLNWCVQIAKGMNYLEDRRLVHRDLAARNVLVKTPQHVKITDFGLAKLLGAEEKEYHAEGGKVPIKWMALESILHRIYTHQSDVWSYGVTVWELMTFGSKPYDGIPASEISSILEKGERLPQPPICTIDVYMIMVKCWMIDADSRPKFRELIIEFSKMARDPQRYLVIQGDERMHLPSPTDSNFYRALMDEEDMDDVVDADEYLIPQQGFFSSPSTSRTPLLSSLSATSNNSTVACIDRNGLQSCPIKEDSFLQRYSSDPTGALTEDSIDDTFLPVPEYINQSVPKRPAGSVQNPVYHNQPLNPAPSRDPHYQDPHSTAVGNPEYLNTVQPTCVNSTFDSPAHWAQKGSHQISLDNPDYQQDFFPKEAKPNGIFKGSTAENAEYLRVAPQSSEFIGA
Fibroblast growth factor 10 (Homo sapiens), sequence (O15520 whole entry, looked up): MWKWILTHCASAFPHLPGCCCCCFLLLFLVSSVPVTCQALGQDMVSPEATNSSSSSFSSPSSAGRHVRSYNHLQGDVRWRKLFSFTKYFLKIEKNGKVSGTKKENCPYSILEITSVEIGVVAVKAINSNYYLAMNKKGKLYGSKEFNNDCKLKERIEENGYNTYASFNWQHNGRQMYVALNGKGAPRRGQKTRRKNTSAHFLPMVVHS

| SMILES | composite z-score [1] | composite z-score [2] | composite z-score [3] | z-score [4] | composite z-score [5] | composite z-score [6] | composite z-score [7] | composite z-score [8] | composite z-score [9] | composite z-score [10] | composite z-score [11] | z-score [12] | composite z-score [13] | composite z-score [14] | composite z-score [15] | composite z-score [16] | composite z-score [17] | composite z-score [18] | composite z-score [19] | composite z-score [20] |
| --- | --- | --- | --- | --- | --- | --- | --- | --- | --- | --- | --- | --- | --- | --- | --- | --- | --- | --- | --- | --- |
| COCCOC(=O)N1C(=O)[C@@]2(c3cc(C#CCNC(N)=O)ccc31)[C@H](C(=O)NC[C@H](O)c1ccccc1)[C@H]1C(=O)O[C@H](c3ccccc3)[C@H](c3ccccc3)N1[C@@H]2c1ccc(O)cc1 | 1.54 | 0.347 | 0.925 | 0.012 (inactive) | 0.477 | 0.0604 | -0.0057 | 0.683 | -0.347 | 0.7 | 0.515 | -0.249 | 0.0741 | 1.01 | 0.571 | -0.0203 | -0.152 | -0.122 | 0.138 | 1.04 |
| C/C=C/[C@@H](CCn1cc(CCO[Si](C(C)C)(C(C)C)C(C)C)nn1)[Si](C)(C)c1ccc(OC)cc1 | -0.82 | -0.941 | -0.34 | -2.83 (inactive) | -1.03 | -0.918 | -2.01 | -1.72 | -1.03 | 1.01 | -0.77 | -0.918 | -0.426 | -2.98 | -2.87 | -0.182 | -0.323 | -0.866 | -0.24 | -1.25 |
| COCCCNC(=O)[C@@]1(C)c2ccccc2C(=O)N(Cc2cc(F)cc(C(F)(F)F)c2)[C@H]1c1ccc(CO)cc1 | 0.938 | 0.612 | 0.862 | -0.112 (inactive) | 0.22 | -0.611 | -1.79 | -1.69 | -2.23 | -0.39 | -0.762 | 0.67 | -1.88 | -0.416 | 0.49 | -0.178 | -0.0769 | -0.144 | 0.0999 | -1.97 |
| C=CCN1C(=O)[C@@]2(O[C@@H](CCn3cc(CCO)nn3)[C@H]([Si](C)(C)c3ccc(OC)cc3)[C@H]2C)c2cc(NC(=O)c3ccc(OC)cc3)ccc21 | 1.18 | 0.0251 | 0.113 | -0.654 (inactive) | 0.402 | 0.546 | 0.283 | 0.571 | 0.493 | 1.32 | 0.988 | -3.92 | 0.415 | 0.317 | 0.33 | 0.0205 | -0.0035 | -0.056 | 0.403 | 1.54 |
| CCOC(=O)C[C@H]1[C@H](OC(=O)c2cc3ccccc3oc2=O)[C@@H](NC(=O)c2ccccc2)c2cc(OCCCO)ccc2N1C(=O)Cc1ccc(OC)cc1 | 0.575 | 0.33 | -0.194 | -1.78 (inactive) | 0.905 | 0.714 | 0.433 | 0.909 | 0.511 | 0.506 | 0.378 | -0.824 | 0.357 | 0.163 | -0.422 | -0.182 | -0.138 | 0.23 | 0.44 | 0.693 |
| COCCOC(=O)N1C(=O)[C@@]2(c3cc(C#CC4(O)CCCCCC4)ccc31)[C@H](C(=O)NC[C@H](O)c1ccccc1)[C@H]1C(=O)O[C@H](c3ccccc3)[C@H](c3ccccc3)N1[C@@H]2c1ccccc1OCCO | 1.27 | 0.145 | 0.348 | -0.747 (inactive) | 1.15 | 1.31 | 0.479 | 1.33 | 0.95 | 0.158 | 0.726 | -2.56 | 0.678 | 1.18 | 0.0465 | -0.129 | 0.699 | -0.0939 | 0.945 | 1.45 |
| C=C(CCCC)/C(=C/C[C@H](OC(=O)c1ccncc1)c1ccc(CO)o1)c1cnc2ccccc2c1 | 1.14 | 0.248 | -0.0775 | -0.964 (inactive) | 1.09 | 1.19 | 0.474 | 1.46 | 0.823 | 1.46 | 0.229 | -1.89 | 0.429 | 0.697 | 0.244 | -0.0236 | 0.0898 | 0.995 | 0.731 | 1.8 |
| O=c1n(-c2ccccc2)c(=O)n2n1CC(COc1ccccc1)=C1[C@@H](CCc3ccccc3)OB(O)C[C@@H]12 | 0.812 | -0.178 | -0.482 | -1.14 (inactive) | 1.02 | 0.59 | 0.235 | 0.728 | 0.488 | 0.0187 | 0.398 | -1.91 | 0.41 | 0.0534 | 0.205 | 0.0181 | 0.277 | -0.118 | 0.684 | 1.17 |
| O=C1c2ccccc2[C@@]2(Cc3ccccc3N(CC(F)(F)F)C2=O)[C@H](c2ccc(CO)cc2)N1Cc1ccccc1C(F)(F)F | -1.84 | 0.471 | 0.957 | -0.0373 (inactive) | -0.316 | -1.41 | -0.903 | -1.15 | -1.95 | 1.04 | -0.713 | 0.301 | -0.888 | -0.434 | 0.0123 | -0.104 | -0.0243 | 0.673 | -0.459 | -1.7 |
| O=C(NCC(F)(F)F)[C@@H]1c2ccccc2C(=O)N(C2Cc3ccccc3C2)[C@H]1c1ccc(CO)cc1 | 0.23 | 0.621 | 0.715 | -0.658 (inactive) | -0.691 | -0.605 | -0.621 | -0.584 | -0.808 | 1.03 | -1.07 | -0.561 | -1.21 | 0.342 | 1.14 | -0.129 | 0.267 | 0.109 | 0.179 | -1.22 |
| C[N+](C)(C)CCCCNC(=O)[C@@H]1C[C@@H]2C(=O)NCC(=O)N2[C@@H]1c1cccc(OCCO)c1 | 0.594 | -0.365 | -0.211 | -1.49 (inactive) | 1.16 | 0.68 | 0.627 | 1.39 | 1.72 | -0.0907 | 0.299 | 0.703 | 1.08 | -0.189 | -0.131 | 0.0519 | 0.0756 | 0.145 | 1.66 | 1.89 |

Reference: PubChem BioAssay
